Data reported in PubChem BioAssay (NCATS).
Results filed as inconclusive are left out. Active and inactive are the calls of the source. Calls follow the shape of the dose curve; as a rule, active = well fitted curve in the direction sought with a large enough effect; inconclusive = small, poorly fitted or top-dose-only effect, or another doubt; inactive = no such curve, though single readings can be large; an effect the other way counts as inactive or inconclusive.

What was measured:
[1] = Quantitative High-Throughput drug screen in 47 multiple myeloma cell lines against the NCATS MIPE library collection: NCIH929_DSMZ cell viability assay (AID 1918978); also: nearly all actives have a fitted effect of over 35% in size; also: potency is read from the fitted curve at half-maximal effect
Method in brief: (§1)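 ATP-based luminescence (CellTiter-Glo, 5 min RT incubation) quantified surviving cells following two days' treatment with MIPE 4.0 agents at 37 °C, 5% CO2.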

[2] = Quantitative High-Throughput drug screen in 47 multiple myeloma cell lines against the NCATS MIPE library collection: MM1R_ATCC cell viability assay (AID 1918981); also: nearly all actives have a fitted effect of over 35% in size; also: potency is read from the fitted curve at half-maximal effect
Method in brief: as §1

[3] = Quantitative High-Throughput drug screen in 47 multiple myeloma cell lines against the NCATS MIPE library collection: LP1_DSMZ cell viability assay (AID 1918982); also: nearly all actives have a fitted effect of over 35% in size; also: potency is read from the fitted curve at half-maximal effect
Method in brief: as §1

[4] = Quantitative High-Throughput drug screen in 47 multiple myeloma cell lines against the NCATS MIPE library collection: KMS28PE_JCRB cell viability assay (AID 1918983); also: nearly all actives have a fitted effect of over 35% in size; also: potency is read from the fitted curve at half-maximal effect
Method in brief: as §1

[5] = Quantitative High-Throughput drug screen in 47 multiple myeloma cell lines against the NCATS MIPE library collection: L363_DSMZ cell viability assay (AID 1918984); also: nearly all actives have a fitted effect of over 40% in size; also: potency is read from the fitted curve at half-maximal effect
Method in brief: as §1

[6] = Quantitative High-Throughput drug screen in 47 multiple myeloma cell lines against the NCATS MIPE library collection: KMS34_JCRB cell viability assay (AID 1918985);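 also: 100% = DMSO-only wells and 0% = media-only wells; nearly all actives have a fitted effect of over 40% in size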
Method in brief: as §1

[7] = Quantitative High-Throughput drug screen in 47 multiple myeloma cell lines against the NCATS MIPE library collection: OCIMY5_PLB cell viability assay (AID 1918988); also: nearly all actives have a fitted effect of over 65% in size; also: potency is read from the fitted curve at half-maximal effect
Method in brief: as §1

[8] = Quantitative High-Throughput drug screen in 47 multiple myeloma cell lines against the NCATS MIPE library collection: SKMM1_PLB cell viability assay (AID 1919863); settings: SKMM1 myeloma viability, CellTiter-Glo ATP, 48 h; viability: hits give low values; also: nearly all actives have a fitted effect of over 35% in size; also: potency is read from the fitted curve at half-maximal effect
Method in brief: as §1

[9] = Quantitative High-Throughput drug screen in 47 multiple myeloma cell lines against the NCATS MIPE library collection: XG6_PLB cell viability assay (AID 1919865); also: nearly all actives have a fitted effect of over 40% in size; also: potency is read from the fitted curve at half-maximal effect
Method in brief: as §1

[10] = Quantitative High-Throughput drug screen in 47 multiple myeloma cell lines against the NCATS MIPE library collection: XG1_PLB cell viability assay (AID 1919866); also: nearly all actives have a fitted effect of over 35% in size; also: potency is read from the fitted curve at half-maximal effect
Method in brief: as §1

[11] = Quantitative High-Throughput drug screen in 47 multiple myeloma cell lines against the NCATS MIPE library collection: PE2_PLB cell viability assay (AID 1919869); also: nearly all actives have a fitted effect of over 35% in size; also: potency is read from the fitted curve at half-maximal effect
Method in brief: as §1

[12] = Quantitative High-Throughput drug screen in 47 multiple myeloma cell lines against the NCATS MIPE library collection: PCM6_Riken cell viability assay (AID 1919870); also: nearly all actives have a fitted effect of over 30% in size; also: potency is read from the fitted curve at half-maximal effect
Method in brief: as §1

[13] = Quantitative High-Throughput drug screen in 47 multiple myeloma cell lines against the NCATS MIPE library collection: OCIMY1_PLB cell viability assay (AID 1918979)
Method in brief: as §1

[14] = Quantitative High-Throughput drug screen in 47 multiple myeloma cell lines against the NCATS MIPE library collection: MM1S_ATCC cell viability assay (AID 1918980); also: nearly all actives have a fitted effect of over 45% in size; also: potency is read from the fitted curve at half-maximal effect
Method in brief: as §1

[15] = Quantitative High-Throughput drug screen in 47 multiple myeloma cell lines against the NCATS MIPE library collection: OCIMY7_PLB cell viability assay (AID 1918987); settings: OCI-MY7 myeloma viability, CellTiter-Glo ATP, 48 h; viability (% of DMSO): at 45.8 µM (top of the series); also: nearly all actives have a fitted effect of over 65% in size; also: potency is read from the fitted curve at half-maximal effect
Method in brief: as §1

[16] = Quantitative High-Throughput drug screen in 47 multiple myeloma cell lines against the NCATS MIPE library collection: OPM1_PLB cell viability assay (AID 1918989); also: nearly all actives have a fitted effect of over 40% in size; also: potency is read from the fitted curve at half-maximal effect
Method in brief: as §1

[17] = Quantitative High-Throughput drug screen in 47 multiple myeloma cell lines against the NCATS MIPE library collection: U266_ATCC cell viability assay (AID 1919864); also: nearly all actives have a fitted effect of over 35% in size; also: potency is read from the fitted curve at half-maximal effect;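 as to viability (% of DMSO control): 0% = media-only wells without cells and 100% = DMSO-only wells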
Method in brief: as §1

[18] = Quantitative High-Throughput drug screen in 47 multiple myeloma cell lines against the NCATS MIPE library collection: UTMC2_PLB cell viability assay (AID 1919868); settings: CellTiter-Glo ATP luminescence, 48 h; viability (% of DMSO control): at 45.8 µM (top of the series); also: nearly all actives have a fitted effect of over 55% in size; also: potency is read from the fitted curve at half-maximal effect;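 as to viability (% of DMSO control): 100% = DMSO-only wells and 0% = media-only wells without cells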
Method in brief: as §1

[19] = Quantitative High-Throughput drug screen in 47 multiple myeloma cell lines against the NCATS MIPE library collection: VP6_DJ cell viability assay (AID 1919867); also: nearly all actives have a fitted effect of over 40% in size; also: potency is read from the fitted curve at half-maximal effect;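 as to viability (% of DMSO): 100% = DMSO-only wells and 0% = wells with media alone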
Method in brief: as §1

CN1[C@@H]2CCC[C@@H]1CC(NC(=O)c1nn(C)c3ccccc13)C2 (stereo not given in full)
inactive: Potency [1] | Potency [2] | Potency [3] | Potency [4] | Potency [5] | Potency [6] | Potency [7] | viability [8] 111% | Potency [9] | Potency [10] | Potency [11] | Potency [12]

COc1ccc(-n2c(C)c([N+](=O)[O-])c3ccc(O)cc32)cc1
inactive: Potency [13] | Potency [4] | Potency [16] | Potency [17] | Potency [9] | Potency [18]
active: Potency [14] 0.833 µM | Potency [2] 16.6 µM | Potency [15] 14.8 µM | Potency [11] 4.69 µM

O=c1cc(N2CCOCC2)oc2c(-c3cccc4c3sc3ccccc34)cccc12
inactive: Potency [17]
active: Potency [1] 3.72 µM | Potency [2] 16.6 µM | Potency [4] 14.8 µM | Potency [5] 8.33 µM | Potency [15] 1.18 µM | Potency [7] 20.9 µM | Potency [16] 4.18 µM | Potency [8] 11.8 µM | Potency [9] 5.9 µM | Potency [18] 5.9 µM | Potency [11] 9.35 µM | Potency [12] 8.33 µM

O=c1cc(CN2CCOCC2)occ1OCCCCCSc1ccnc2cc(C(F)(F)F)ccc12
active: Potency [1] 3.72 µM | Potency [3] 18.7 µM | Potency [5] 16.6 µM | Potency [15] 11.8 µM | Potency [7] 16.6 µM | Potency [9] 3.32 µM | Potency [10] 11.8 µM | Potency [19] 7.43 µM | Potency [18] 9.35 µM | Potency [11] 7.43 µM | Potency [12] 9.35 µM
inactive: viability [8] 111%

CN(C[C@@H]1COCCO1)S(=O)(=O)Nc1ccc2ccc3ncc(-c4cnn(C)c4)cc3c(=O)c2c1
active: Potency [1] 7.43 µM | Potency [2] 18.7 µM | Potency [15] 0.469 µM | Potency [7] 3.72 µM | Potency [16] 2.35 µM | Potency [17] 3.32 µM | Potency [10] 2.64 µM | Potency [19] 2.96 µM | Potency [18] 3.32 µM | Potency [11] 1.48 µM | Potency [12] 1.05 µM

CC(C)C[C@H](CC(=O)O)C(=O)N[C@@H](Cc1c[nH]c2ccccc12)C(=O)N[C@@H](C)c1ccccc1
inactive: Potency [1] | Potency [3] | Potency [6] | Potency [9] | Potency [10] | Potency [19] | Potency [18] | Potency [11] | Potency [12]
active: Potency [14] 1.66 µM

O=C(O)c1ccccc1C(=O)Nc1ccc(-c2ccccc2)cc1
inactive: Potency [1] | Potency [2] | Potency [3] | Potency [4] | Potency [6] | Potency [15] | Potency [7] | Potency [17] | Potency [18] | Potency [11] | Potency [12]

CCn1c(C(=O)N(C2CC2)C2CC2)cc2c3c(ncn3C)c(Nc3cc(C)n(C)n3)nc21
active: Potency [15] 14.8 µM | Potency [16] 20.9 µM | Potency [9] 13.2 µM | Potency [19] 29.6 µM | Potency [11] 16.6 µM
inactive: Potency [13] | Potency [14] | Potency [2] | Potency [3] | Potency [6] | viability [8] 128%

C[C@H]1[C@H](NC(=O)C(=NOC(C)(C)C(=O)O)c2csc(N)n2)C(=O)N1S(=O)(=O)O
active: Potency [14] 14.8 µM | Potency [17] 14.8 µM
inactive: Potency [13] | Potency [2] | Potency [3] | Potency [6] | Potency [16] | viability [8] 114% | Potency [18] | Potency [11] | Potency [12]

O=C(NOCC(O)CO)c1cc(Br)c(F)c(F)c1Nc1ccc(I)cc1F (stereo not given)
inactive: Potency [13] | Potency [4] | Potency [17]
active: Potency [1] 1.05 µM | Potency [15] 0.0166 µM | Potency [9] 2.35 µM

COc1ccc(Cc2ccc(NC(N)=O)cc2)cc1-c1cccc(Cl)c1
inactive: Potency [13] | Potency [6] | Potency [16] | Potency [11]
active: Potency [1] 16.6 µM | Potency [17] 8.33 µM

c1ccc2c(Cc3c[nH]c4ccccc34)c[nH]c2c1
active: Potency [1] 1.05 µM | Potency [2] 2.35 µM | Potency [15] 1.05 µM | Potency [7] 0.743 µM | Potency [16] 7.43 µM | Potency [8] 18.7 µM | Potency [17] 2.96 µM | Potency [9] 0.662 µM | Potency [10] 1.18 µM | Potency [19] 4.18 µM | Potency [11] 2.96 µM | Potency [12] 4.69 µM
inactive: Potency [18]

CNC(=O)c1ccc2cc(C3(O)CCn4cncc43)ccc2c1 (stereo not given)
inactive: Potency [1] | Potency [13] | Potency [3] | Potency [16] | Potency [11] | Potency [12]

O=C(O)CCC1CCC(c2cc(F)ccc2F)(S(=O)(=O)c2ccc(Cl)cc2)CC1 (stereo not given)
inactive: Potency [13] | Potency [2] | Potency [3] | Potency [7] | Potency [11]
active: Potency [14] 1.66 µM | Potency [5] 16.6 µM | Potency [15] 2.64 µM | Potency [16] 5.26 µM | Potency [17] 6.62 µM | Potency [10] 9.35 µM | Potency [19] 4.69 µM | Potency [12] 13.2 µM
